From PubChem BioAssay
SIRT5 inh = SIRT5 desuccinylase inhibitors, primary screen, biochemical, fluorescence imaging, single point, set 5 | NAD-dependent protein deacylase sirtuin-5, mitochondrial (Homo sapiens), Q9NXA8 | Purified SirT5, succinyl-peptide AMC, trypsin-coupled fluorescence | inhibition, % at 15 µM | 330,000 tested, 1.1% active | AID 652115, 2013; in the data active = inhibition above about 15%; inconclusive = no clear call, values can overlap the other calls
dFosB act = activators of delta FosB homodimer, primary screen, biochemical, fluorescence polarization, TAMRA-CDK5 oligo, single point. activation, % at 25 µM. purified delta FosB; percent of positive-control signal above neutral wells. Protein FosB (Mus musculus), P13346. 340,000 tested, 0.99% active. AID 493131, 2011;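 active = mean activation above about 17%, with every replicate also reaching it, limit read from the data, passing the limit was not always enough; inconclusive = only one of the two conditions met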
FGF22 binding = binders of human FGF22 protein, primary screen, FGF22 synaptogenesis inhibitor project, biophysical, thermal shift, single point. Fibroblast growth factor 22 (Homo sapiens), Q9HCT0. recombinant FGF22 thermal shift, SYPRO orange fluorescence; percent of sucrose octasulfate shift, DMSO zero. activity (Tm shift, normalised), % at 9.99 µM. 340,000 tested, 1.5% active;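 active = mean Tm shift, scaled 0 neutral to 100 positive control, at about 1.3% or above, every replicate too, limit read from the data; inconclusive = no clear call, values can overlap the other calls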
CDK5 p35 inh = inhibitors of human CDK5/p35 kinase, primary screen, biochemical, single concentration; Cyclin-dependent kinase 5 (Homo sapiens) + Cyclin-dependent kinase 5 activator 1 (Homo …; Recombinant CDK5/p35, ADP-Glo luminescence, 60 min; inhibition, % at 10 µM; 330,000 tested, 0.01% active;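 active = highest replicate inhibition of at least 50% and at least 75% of replicates reaching 50%; inconclusive = only one of the two criteria met; inactive = both criteria failed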;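 also: plate controls were DMSO neutral control for no effect and GW8510 at 10 µM for full effect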
Target sequence (Q00535 whole entry, looked up): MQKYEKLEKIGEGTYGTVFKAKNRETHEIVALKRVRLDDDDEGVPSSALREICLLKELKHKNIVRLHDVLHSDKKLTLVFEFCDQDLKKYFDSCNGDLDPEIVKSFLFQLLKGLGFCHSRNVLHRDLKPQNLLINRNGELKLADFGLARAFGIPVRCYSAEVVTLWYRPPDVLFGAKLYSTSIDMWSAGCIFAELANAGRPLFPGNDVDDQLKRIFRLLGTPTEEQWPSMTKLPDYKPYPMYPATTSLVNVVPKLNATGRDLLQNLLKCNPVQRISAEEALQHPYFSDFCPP
Target sequence (Q15078 whole entry, looked up): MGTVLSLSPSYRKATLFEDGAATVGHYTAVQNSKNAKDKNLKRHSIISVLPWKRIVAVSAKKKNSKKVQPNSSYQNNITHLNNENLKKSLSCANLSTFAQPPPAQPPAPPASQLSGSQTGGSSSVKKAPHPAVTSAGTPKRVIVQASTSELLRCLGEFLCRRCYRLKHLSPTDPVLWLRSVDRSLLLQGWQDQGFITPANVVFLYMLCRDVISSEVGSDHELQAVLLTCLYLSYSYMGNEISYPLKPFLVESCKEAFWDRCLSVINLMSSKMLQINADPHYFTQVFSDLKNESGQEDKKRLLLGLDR
PvdQ acylase = P. aeruginosa PvdQ acylase inhibitors, primary screen, biochemical, fluorescence, plate reader and imaging, single point | PvdQ acylase [Pseudomonas aeruginosa LESB58] | 340,000 tested, 0.063% active | inhibition, % at 10 µM | purified PvdQ acylase; in the data active = inhibition above about 30%, passing the limit was not always enough; inconclusive = no clear call, values can overlap the other calls;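 also: 0% = vehicle neutral wells and 100% = reference inhibitor wells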
PglD inh = C. jejuni PglD acetyltransferase inhibitors, primary screen, biochemical, DTNB colorimetric, single point; inhibition, % at 12.5 µM; 360,000 tested, 0.098% active; AID 602405, 2012; UDP-N-acetylbacillosamine N-acetyltransferase PglD (Campylobacter jejuni); purified PglD enzyme, DTNB colorimetric CoA detection; in the data active = inhibition above about 16%, passing the limit was not always enough; inconclusive = no clear call, values can overlap the other calls
Active calls of the source: *; ? = inconclusive; . = no result shown. Only some compounds are listed: those with a hit (about 2.8% of all), similar ones and a draw of the others.

SMILES	SIRT5 inh	dFosB act	FGF22 binding	CDK5 p35 inh	PvdQ acylase	PglD inh
O=C(Cn1cnc2c(NCc3ccccc3)ncnc21)NCc1ccc2c(c1)OCO2	27*	3	0	0	2	0
CCc1ccc(NC(=O)Cn2ncc3c4ccccc4n(C)c3c2=O)cc1	-6	6	0	2	0	-1
COc1ccc(C#Cc2ccc3c(c2)[C@]2(C(=O)N3)[C@H](C(=O)N3CCN(c4ncccn4)CC3)[C@H]3C(=O)O[C@H](c4ccccc4)[C@H](c4ccccc4)N3[C@@H]2c2ccc(OCCO)cc2)cc1	23*	.	0	.	.	13
C[C@H](NC(=O)C[C@H]1CC[C@H]2[C@@H](COC[C@@H](O)CN2C)O1)c1ccccc1	9	.	0	.	.	-3
CCOC(=O)C1CCN(C(=O)Cn2cc(C(=O)OC)c3ccccc32)CC1	18*	3	0	-4	-13	.
CCCC(=O)Nc1ccc(Cl)c(NC(=S)NC(=O)c2ccco2)c1	.	-3	1.5*	-1	-3	.
NS(=O)(=O)c1ccc(NC(=O)COC(=O)c2cnccn2)cc1	0	2	43*	0	-6	5
O=C1c2ccccc2C(=O)N1C1CCN(Cc2cccc(OCCO)c2)CC1	.	.	0	.	.	.
O=S(=O)(Nn1cnnc1)c1ccc2ccccc2c1	1	-7	43*	1	3	-3
Cc1ccc(Cc2c(-c3ccc(Br)cc3)nc3cc(C)ccn23)cc1	28*	.	0	.	.	4
Cc1ccc(NC(=O)c2sc(=S)n(-c3cc(C)ccc3F)c2N)cc1	-1	.	43*	1	-12	-6
O=C(N/N=C/c1cccnc1)c1ccc(NC(=O)c2cccc(Cl)c2)cc1	-3	46*	42	0	-2	3
Cc1ccc(S(=O)(=O)Nc2ccc3c(c2)C(=O)N([C@H](C)CO)C[C@@H](C)[C@H](CN(C)S(=O)(=O)c2cn(C)cn2)O3)cc1	-7	.	0	.	.	1
COc1cccc(OCC(=O)N(C)Cc2nc(-c3cccc(C)c3)no2)c1	.	-5	0	2	14	1
COc1ccc(C)cc1NC(=O)Cc1c(C(=O)O)n(C)c2ccccc12	0	-4	1	-1	-7	-6
C[C@@H]1CN([C@@H](C)CO)C(=O)c2c(c3ccccc3n2C)-c2ccccc2CO[C@H]1CN(C)S(=O)(=O)c1cccc(C#N)c1	.	.	0	.	.	-2
C[C@@H]1CCCCO[C@@H](CN(C)C(=O)CCCN(C)C)[C@@H](C)CN([C@H](C)CO)C(=O)c2cc(NS(=O)(=O)c3ccccc3)ccc2O1	19*	.	0	.	.	-2
COc1ccc(S(=O)(=O)Nc2ccc3c(c2)C(=O)N([C@@H](C)CO)C[C@H](C)[C@@H](CN(C)C(=O)Nc2ccc(F)cc2)OCCCC[C@@H](C)O3)cc1	16*	.	-1	.	.	5
O=C(CSc1ccc(Cl)cc1)NCc1ccncc1	-2	-1	43*	1	-8	-1
CNC[C@@H]1Oc2ccc(NC(=O)Nc3ccc(F)cc3)cc2CC(=O)N([C@@H](C)CO)C[C@H]1C	-6	.	0	.	.	-4
C[C@H](CO)N1C[C@H](C)[C@H](CN(C)S(=O)(=O)c2ccccc2)Oc2ccc(N(C)C)cc2C1=O	.	.	-1	.	.	3
COc1ccc(S(=O)(=O)N[C@@H]2CC[C@H](CCNC(=O)Cc3ccccn3)O[C@@H]2CO)cc1	-3	.	0	.	.	11
O=C(NCc1ccc(F)cc1)Nc1ccc(Cl)cc1	-2	2	0	1	-5	3
Cc1noc(C)c1S(=O)(=O)Nc1cccc2c1O[C@H](CN(C)C(=O)Nc1ccccc1)[C@H](C)CN([C@H](C)CO)C2=O	1	.	-1	.	.	1
